test system: MAP3K2; settings: concentration: 1 μM, replicates: in singlicate; n = 1
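Note: KINOMEscan kinase panel screen.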

Row | Structure (SMILES) | %Inh
1 | COc1cccc(NC(=O)Nc2ccc(C)c(-c3ccc(C(=O)Nc4ccncc4)cc3)c2)c1 [GSK1398474] | 0%
2 | CS(=O)(=O)Cc1ccc(Nc2nccc(-c3c(-c4cccc(NC(=O)C5CCCCC5)c4)nn4ncccc34)n2)cc1 [GSK350559] | 15%
3 | COc1ccc(Nc2nccc(-c3ccc(NC(=O)c4cc5cc(F)ccc5[nH]4)cc3)n2)cc1 [GSK1229496] | 5%
4 | Cc1cccc2c(-c3ccncn3)c(-c3ccc(F)cc3)nn12 [GW515532] | 0%
5 | NS(=O)(=O)c1cccc(N/C=C2\C(=O)Nc3ccc(S(=O)(=O)Cc4c(Cl)cccc4Cl)cc32)c1 [GSK398099] | 0%
6 | O=C(Nc1n[nH]c2nc(-c3ccco3)c(Br)cc12)C1CCN(Cc2ccccc2)C1.O=C(O)[C@H](O)[C@@H](O)C(=O)O (stereo not drawn) [SB-742034] | 21%
7 | COc1ccc(-c2coc3ccc(-c4nnc(C)o4)cc23)cc1 | 0%
8 | O=c1cc(N2CCOCC2)nc2n(Cc3ccccc3F)ccn12 [GSK2297428] | 0%
9 | COC(=O)c1cccc(NC(=O)NC2CCN(c3ccnc(Nc4ccc(F)cc4)n3)C2)c1 (stereo not drawn) [GSK1379725] | 11%
10 | Cc1c(Cn2c(C)c(C)n3c(=O)cc(N4CCOCC4)nc23)cccc1C(F)(F)F [GSK2328680] | 0%
11 | CNC(=O)c1ccc(C)c(-n2c(C)cc(OCc3ccc(F)cc3F)c(Br)c2=O)c1 | 0%
12 | COc1ccc(Nc2nccc(N3CCC(NC(=O)c4cc5ccccc5s4)C3)n2)cc1 (stereo not drawn) [GSK1379738] | 0%
13 | CC(=O)c1cccc(NC(=O)NC2CCN(c3ccnc(Nc4ccc(F)cc4)n3)C2)c1 (stereo not drawn) [GSK1379710] | 0%
14 | O=C1NC(=O)C(c2ccc(Cl)cc2)=C1Nc1cccc(Cl)c1 [SB-317651] | 0%
15 | Cc1ccc(NC(=O)Nc2ccccc2F)cc1-c1ccc(C(=O)Nc2ccncc2)cc1 [GSK1398477] | 5%
16 | Cc1ccc(NC(=O)c2ccc(Cl)cc2)cc1-c1ccc(C(=O)Nc2ccncc2)cc1 [GSK1398467] | 0%
17 | Cc1ccccc1-c1cc(-c2c[nH]nc2-c2ccccn2)ccn1 [GW680061] | 1%
18 | CC[C@@H]1CO[C@H](C(=O)Nc2ccccc2)CN1c1cc(-c2ccc3c(N)n[nH]c3c2)nc(NC)n1 [GSK2376236] | 0%

Row | Structure (SMILES) | %Inh
19 | COc1ccc(CSc2nnc(-c3ccc4ncsc4c3)o2)cc1C(F)(F)F | 0%
20 | Cc1ccc(-c2nc(Nc3ccncc3)c3ccccc3n2)s1 [GSK189015] | 0%
21 | Cc1ccccc1Cn1ccn2c(=O)cc(N3CCOCC3)nc12 [GSK2269905] | 0%
22 | CS(=O)(=O)CCNCc1nc(-c2ccc3ncnc(Nc4ccc5c(cnn5Cc5ccccc5)c4)c3c2)cs1.Cl.Cl [GW569716] | 1%
23 | Cc1nccc(-c2c(-c3ccc(F)cc3)ncn2CCCN2CCOCC2)n1.Cl [SB-282975] | 17%
24 | Cn1cncc1C(=O)NC1CCN(c2ccnc(Nc3ccc(F)cc3)n2)C1 (stereo not drawn) [GSK1379717] | 11%
25 | CN1c2ccc(-c3ccc(C(N)=O)cc3)cc2-c2[nH]ncc2S1(=O)=O | 21%
26 | CC(C)c1cc(-c2ccc3c(N)n[nH]c3c2)nc(N)n1 [GSK2250882] | 2%
27 | O=C(Nc1n[nH]c2nc(-c3cccs3)c(Br)cc12)C1CC1 [SB-735297] | 7%
28 | Cc1ccc(NC(=O)Nc2ccc(Cl)cc2)cc1-c1ccc(C(=O)Nc2ccncc2)cc1 [GSK1398472] | 16%
29 | Fc1ccc(-c2nn3cccc(F)c3c2-c2ccncc2)cc1 [GW475620] | 8%
30 | CC(C)c1ccc(O)cc1Nc1ccnc2ccc(C(F)(F)F)cc12 [GW482059] | 0%
31 | Fc1ccc(-c2nc3n(c2-c2ccncc2)CCS3)cc1 [GI98581] | 6%
32 | O=C(Nc1n[nH]c2cc(-c3ccsc3)ccc12)C1CC1 [SB-732932] | 17%
33 | Cc1cnc(N)c(/C=C/c2cncc(C(=O)NCCc3ccc(Cl)cc3Cl)c2)c1.Cl [GSK190937] | 0%
34 | CC(=O)c1c(C)c2cnc(Nc3ccc(N4CCNCC4)cn3)nc2n(C2CCCC2)c1=O | 0%
35 | COc1ccc2cc(-c3nc(-c4ccccc4C(C)C)[nH]c3-c3ccncc3)ccc2c1 [SB-660566] | 28%
36 | CCc1ccc(-c2ccc3c(c2)-c2n[nH]cc2S(=O)(=O)N3C)cc1 | 0%

test system: MAP3K3; settings: concentration: 1 μM, replicates: in singlicate; n = 1

Row | Structure (SMILES) | %Inh
37 | COc1cccc(NC(=O)Nc2ccc(C)c(-c3ccc(C(=O)Nc4ccncc4)cc3)c2)c1 [GSK1398474] | 0%
38 | CS(=O)(=O)Cc1ccc(Nc2nccc(-c3c(-c4cccc(NC(=O)C5CCCCC5)c4)nn4ncccc34)n2)cc1 [GSK350559] | 19%
39 | COc1ccc(Nc2nccc(-c3ccc(NC(=O)c4cc5cc(F)ccc5[nH]4)cc3)n2)cc1 [GSK1229496] | 0%
40 | Cc1cccc2c(-c3ccncn3)c(-c3ccc(F)cc3)nn12 [GW515532] | 0%
41 | NS(=O)(=O)c1cccc(N/C=C2\C(=O)Nc3ccc(S(=O)(=O)Cc4c(Cl)cccc4Cl)cc32)c1 [GSK398099] | 0%
42 | O=C(Nc1n[nH]c2nc(-c3ccco3)c(Br)cc12)C1CCN(Cc2ccccc2)C1.O=C(O)[C@H](O)[C@@H](O)C(=O)O (stereo not drawn) [SB-742034] | 24%
43 | COc1ccc(-c2coc3ccc(-c4nnc(C)o4)cc23)cc1 | 0%
44 | O=c1cc(N2CCOCC2)nc2n(Cc3ccccc3F)ccn12 [GSK2297428] | 0%
45 | COC(=O)c1cccc(NC(=O)NC2CCN(c3ccnc(Nc4ccc(F)cc4)n3)C2)c1 (stereo not drawn) [GSK1379725] | 0%
46 | Cc1c(Cn2c(C)c(C)n3c(=O)cc(N4CCOCC4)nc23)cccc1C(F)(F)F [GSK2328680] | 0%
47 | CNC(=O)c1ccc(C)c(-n2c(C)cc(OCc3ccc(F)cc3F)c(Br)c2=O)c1 | 0%
48 | COc1ccc(Nc2nccc(N3CCC(NC(=O)c4cc5ccccc5s4)C3)n2)cc1 (stereo not drawn) [GSK1379738] | 0%
49 | CC(=O)c1cccc(NC(=O)NC2CCN(c3ccnc(Nc4ccc(F)cc4)n3)C2)c1 (stereo not drawn) [GSK1379710] | 0%
50 | O=C1NC(=O)C(c2ccc(Cl)cc2)=C1Nc1cccc(Cl)c1 [SB-317651] | 0%
51 | Cc1ccc(NC(=O)Nc2ccccc2F)cc1-c1ccc(C(=O)Nc2ccncc2)cc1 [GSK1398477] | 0%
52 | Cc1ccc(NC(=O)c2ccc(Cl)cc2)cc1-c1ccc(C(=O)Nc2ccncc2)cc1 [GSK1398467] | 0%
53 | Cc1ccccc1-c1cc(-c2c[nH]nc2-c2ccccn2)ccn1 [GW680061] | 0%
54 | CC[C@@H]1CO[C@H](C(=O)Nc2ccccc2)CN1c1cc(-c2ccc3c(N)n[nH]c3c2)nc(NC)n1 [GSK2376236] | 0%

Row | Structure (SMILES) | %Inh
55 | COc1ccc(CSc2nnc(-c3ccc4ncsc4c3)o2)cc1C(F)(F)F | 0%
56 | Cc1ccc(-c2nc(Nc3ccncc3)c3ccccc3n2)s1 [GSK189015] | 0%
57 | Cc1ccccc1Cn1ccn2c(=O)cc(N3CCOCC3)nc12 [GSK2269905] | 0%
58 | CS(=O)(=O)CCNCc1nc(-c2ccc3ncnc(Nc4ccc5c(cnn5Cc5ccccc5)c4)c3c2)cs1.Cl.Cl [GW569716] | 0%
59 | Cc1nccc(-c2c(-c3ccc(F)cc3)ncn2CCCN2CCOCC2)n1.Cl [SB-282975] | 19%
60 | Cn1cncc1C(=O)NC1CCN(c2ccnc(Nc3ccc(F)cc3)n2)C1 (stereo not drawn) [GSK1379717] | 0%
61 | CN1c2ccc(-c3ccc(C(N)=O)cc3)cc2-c2[nH]ncc2S1(=O)=O | 12%
62 | CC(C)c1cc(-c2ccc3c(N)n[nH]c3c2)nc(N)n1 [GSK2250882] | 2%
63 | O=C(Nc1n[nH]c2nc(-c3cccs3)c(Br)cc12)C1CC1 [SB-735297] | 36%
64 | Cc1ccc(NC(=O)Nc2ccc(Cl)cc2)cc1-c1ccc(C(=O)Nc2ccncc2)cc1 [GSK1398472] | 0%
65 | Fc1ccc(-c2nn3cccc(F)c3c2-c2ccncc2)cc1 [GW475620] | 0%
66 | CC(C)c1ccc(O)cc1Nc1ccnc2ccc(C(F)(F)F)cc12 [GW482059] | 1%
67 | Fc1ccc(-c2nc3n(c2-c2ccncc2)CCS3)cc1 [GI98581] | 0%
68 | O=C(Nc1n[nH]c2cc(-c3ccsc3)ccc12)C1CC1 [SB-732932] | 5%
69 | Cc1cnc(N)c(/C=C/c2cncc(C(=O)NCCc3ccc(Cl)cc3Cl)c2)c1.Cl [GSK190937] | 0%
70 | CC(=O)c1c(C)c2cnc(Nc3ccc(N4CCNCC4)cn3)nc2n(C2CCCC2)c1=O | 0%
71 | COc1ccc2cc(-c3nc(-c4ccccc4C(C)C)[nH]c3-c3ccncc3)ccc2c1 [SB-660566] | 0%
72 | CCc1ccc(-c2ccc3c(c2)-c2n[nH]cc2S(=O)(=O)N3C)cc1 | 0%
